# In the supplement of paper PMC8728848:
# Shown is part of a subset that was picked to be rich in the strongest signals.
# B1: Gal 1 (Canis lupus) (protein)
# chain: MACGLVASNLSLKPGQCLRVQCEVVPEAKSFVLNLGKDGDNLCLHFNPRFEAHGDVNTIVCNSKDGGAWGEELRESAFPFQPGTVTEVCISFDQADLTIKLPDGYTFKFPNRLNLEAISYLAADGDMKIKCLAFD
# Key:
# Experiment in all cases: glycan array binding signal (z-score within array); higher = stronger binding
# Conditions in all cases: glycan notation: IUPAC condensed, linker removed
# [1] = biological target: Neu5Ac(a2-6)Gal(b1-4)GlcNAc(b1-3)Gal(b1-3)GlcNAc
# Method in brief: (§1)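 The Consortium for Functional Glycomics database supplied 3228 glycan arrays, of which those lacking an available protein sequence were dropped. The binding signal, a within-array Z-score, was averaged across arrays of the same protein sequence and across linkers. Negative scores can be read as non-binding.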
# [2] = biological target: Neu5Ac(a2-6)Gal(b1-4)GlcNAc6S
# Method in brief: as §1
# [3] = biological target: Neu5Ac(a2-8)Neu5Ac(a2-8)Neu5Ac
# Method in brief: as §1
# [4] = biological target: Neu5Ac9Ac(a2-6)Gal(b1-4)GlcNAc
# Method in brief: as §1
binder,measurement,setting,value
B1,glycan array binding signal (z-score),[1],-0.32
same,glycan array binding signal (z-score),[2],-0.332
same,glycan array binding signal (z-score),[3],-0.324
same,glycan array binding signal (z-score),[4],-0.303
